Results reported in ChEMBL document CHEMBL1961873, “Compounds: GSK PKIS; Assays: Nanosyn kinase panel” (2012).

Experiments:
[1] = biological target: Calcium/calmodulin-dependent protein kinase type II subunit alpha (Homo sapiens) (UniProt Q9UQM7); conditions: at 1 µM;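 also: reported value is a mean percent inhibition of CAMK2A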
[2] = biological target: Calcium/calmodulin-dependent protein kinase type II subunit delta (Homo sapiens) (UniProt Q13557); conditions: at 0.1 µM
[3] = biological target: Calcium/calmodulin-dependent protein kinase type II subunit delta (Homo sapiens) (UniProt Q13557); conditions: at 1 µM
[4] = biological target: T1, Calcium/calmodulin-dependent protein kinase type IV (Homo sapiens) (UniProt Q16566); conditions: at 0.1 µM
T1 sequence (whole entry): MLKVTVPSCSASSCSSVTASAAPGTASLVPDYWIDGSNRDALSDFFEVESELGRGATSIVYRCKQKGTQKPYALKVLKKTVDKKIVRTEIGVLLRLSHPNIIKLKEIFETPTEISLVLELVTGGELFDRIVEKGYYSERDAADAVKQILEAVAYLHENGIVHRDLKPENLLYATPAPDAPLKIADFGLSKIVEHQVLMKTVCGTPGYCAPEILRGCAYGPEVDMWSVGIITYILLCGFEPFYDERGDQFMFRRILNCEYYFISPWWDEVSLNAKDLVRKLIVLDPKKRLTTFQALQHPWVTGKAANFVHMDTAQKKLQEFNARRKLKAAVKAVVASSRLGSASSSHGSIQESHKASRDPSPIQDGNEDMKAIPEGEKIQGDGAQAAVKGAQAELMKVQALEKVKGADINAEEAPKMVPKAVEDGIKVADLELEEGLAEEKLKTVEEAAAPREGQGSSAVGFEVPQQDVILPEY

[5] = biological target: T1, Calcium/calmodulin-dependent protein kinase type IV (Homo sapiens); conditions: at 1 µM
[6] = biological target: T2, Serine/threonine-protein kinase Chk1 (Homo sapiens) (UniProt O14757); conditions: at 0.1 µM
T2 sequence (whole entry): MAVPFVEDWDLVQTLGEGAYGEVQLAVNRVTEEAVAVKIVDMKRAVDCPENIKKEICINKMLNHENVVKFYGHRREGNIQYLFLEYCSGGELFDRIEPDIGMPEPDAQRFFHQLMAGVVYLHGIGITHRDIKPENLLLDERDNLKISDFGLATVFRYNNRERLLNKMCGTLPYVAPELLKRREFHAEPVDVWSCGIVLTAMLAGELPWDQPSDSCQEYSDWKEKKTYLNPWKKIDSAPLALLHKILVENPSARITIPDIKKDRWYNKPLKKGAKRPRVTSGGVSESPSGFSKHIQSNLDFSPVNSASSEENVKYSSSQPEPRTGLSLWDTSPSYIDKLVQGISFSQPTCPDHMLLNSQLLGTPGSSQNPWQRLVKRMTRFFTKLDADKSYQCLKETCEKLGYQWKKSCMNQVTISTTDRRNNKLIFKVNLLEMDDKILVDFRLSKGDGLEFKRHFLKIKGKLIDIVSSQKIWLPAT

[7] = biological target: T2, Serine/threonine-protein kinase Chk1 (Homo sapiens); conditions: at 1 µM
[8] = biological target: Serine/threonine-protein kinase Chk2 (Homo sapiens) (UniProt O96017); conditions: at 0.1 µM
Serine/threonine-protein kinase Chk2 (Homo sapiens), sequence (O96017 whole entry): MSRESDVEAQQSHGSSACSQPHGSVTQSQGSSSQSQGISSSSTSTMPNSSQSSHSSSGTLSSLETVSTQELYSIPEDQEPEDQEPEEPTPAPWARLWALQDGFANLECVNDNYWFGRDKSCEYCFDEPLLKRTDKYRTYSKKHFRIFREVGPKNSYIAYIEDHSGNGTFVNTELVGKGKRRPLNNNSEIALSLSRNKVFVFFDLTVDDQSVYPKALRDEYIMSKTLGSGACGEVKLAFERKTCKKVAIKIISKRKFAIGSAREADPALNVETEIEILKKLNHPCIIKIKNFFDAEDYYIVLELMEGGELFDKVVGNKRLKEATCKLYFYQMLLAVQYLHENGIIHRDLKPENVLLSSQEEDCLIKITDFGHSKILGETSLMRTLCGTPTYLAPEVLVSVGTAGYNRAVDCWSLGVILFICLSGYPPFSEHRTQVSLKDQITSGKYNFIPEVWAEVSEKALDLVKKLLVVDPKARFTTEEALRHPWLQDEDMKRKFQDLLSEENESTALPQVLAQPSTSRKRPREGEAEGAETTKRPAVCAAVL

[9] = biological target: Serine/threonine-protein kinase Chk2 (Homo sapiens) (UniProt O96017); conditions: at 1 µM
[10] = biological target: Death-associated protein kinase 1 (Homo sapiens) (UniProt P53355); conditions: at 0.1 µM
Death-associated protein kinase 1 (Homo sapiens), sequence (P53355 whole entry, looked up): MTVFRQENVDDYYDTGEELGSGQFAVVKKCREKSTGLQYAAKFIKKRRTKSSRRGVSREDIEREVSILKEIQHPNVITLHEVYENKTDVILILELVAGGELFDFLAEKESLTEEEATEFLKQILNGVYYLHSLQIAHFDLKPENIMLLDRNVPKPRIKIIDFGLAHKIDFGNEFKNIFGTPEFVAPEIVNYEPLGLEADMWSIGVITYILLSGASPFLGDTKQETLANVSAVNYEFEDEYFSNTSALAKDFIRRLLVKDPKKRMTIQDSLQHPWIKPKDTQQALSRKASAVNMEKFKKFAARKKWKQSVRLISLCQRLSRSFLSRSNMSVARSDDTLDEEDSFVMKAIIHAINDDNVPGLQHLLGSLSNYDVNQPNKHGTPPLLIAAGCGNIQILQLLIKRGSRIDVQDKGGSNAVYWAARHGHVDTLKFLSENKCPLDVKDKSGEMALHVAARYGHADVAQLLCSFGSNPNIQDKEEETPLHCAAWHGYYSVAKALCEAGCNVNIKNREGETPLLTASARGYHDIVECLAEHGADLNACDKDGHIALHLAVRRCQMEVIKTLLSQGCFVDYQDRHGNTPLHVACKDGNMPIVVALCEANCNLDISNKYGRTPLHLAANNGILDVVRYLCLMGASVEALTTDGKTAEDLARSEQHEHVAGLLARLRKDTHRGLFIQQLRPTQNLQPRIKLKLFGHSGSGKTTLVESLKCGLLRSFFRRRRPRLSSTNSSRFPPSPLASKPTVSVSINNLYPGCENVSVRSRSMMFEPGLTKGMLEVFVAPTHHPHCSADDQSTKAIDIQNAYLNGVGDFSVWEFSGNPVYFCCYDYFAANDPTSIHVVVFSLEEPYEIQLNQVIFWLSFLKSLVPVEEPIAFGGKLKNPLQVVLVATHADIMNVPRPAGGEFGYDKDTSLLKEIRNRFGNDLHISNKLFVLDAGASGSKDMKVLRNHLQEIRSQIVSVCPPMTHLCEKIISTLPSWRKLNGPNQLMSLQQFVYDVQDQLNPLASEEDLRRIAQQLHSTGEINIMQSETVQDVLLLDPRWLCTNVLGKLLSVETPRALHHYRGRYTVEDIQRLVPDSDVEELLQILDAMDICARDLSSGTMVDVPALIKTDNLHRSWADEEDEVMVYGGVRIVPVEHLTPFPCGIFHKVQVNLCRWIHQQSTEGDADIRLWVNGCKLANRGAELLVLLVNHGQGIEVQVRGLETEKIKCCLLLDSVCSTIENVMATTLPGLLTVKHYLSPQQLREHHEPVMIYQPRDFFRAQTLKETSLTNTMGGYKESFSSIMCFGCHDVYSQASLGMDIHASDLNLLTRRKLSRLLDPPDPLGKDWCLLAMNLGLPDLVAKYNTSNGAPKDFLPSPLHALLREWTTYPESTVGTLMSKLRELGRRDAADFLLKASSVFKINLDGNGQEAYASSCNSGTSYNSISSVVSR

[11] = biological target: Death-associated protein kinase 1 (Homo sapiens) (UniProt P53355); conditions: at 1 µM
[12] = biological target: T3, Serine/threonine-protein kinase DCLK2 (Homo sapiens) (UniProt Q8N568); conditions: at 0.1 µM
T3 sequence (whole entry): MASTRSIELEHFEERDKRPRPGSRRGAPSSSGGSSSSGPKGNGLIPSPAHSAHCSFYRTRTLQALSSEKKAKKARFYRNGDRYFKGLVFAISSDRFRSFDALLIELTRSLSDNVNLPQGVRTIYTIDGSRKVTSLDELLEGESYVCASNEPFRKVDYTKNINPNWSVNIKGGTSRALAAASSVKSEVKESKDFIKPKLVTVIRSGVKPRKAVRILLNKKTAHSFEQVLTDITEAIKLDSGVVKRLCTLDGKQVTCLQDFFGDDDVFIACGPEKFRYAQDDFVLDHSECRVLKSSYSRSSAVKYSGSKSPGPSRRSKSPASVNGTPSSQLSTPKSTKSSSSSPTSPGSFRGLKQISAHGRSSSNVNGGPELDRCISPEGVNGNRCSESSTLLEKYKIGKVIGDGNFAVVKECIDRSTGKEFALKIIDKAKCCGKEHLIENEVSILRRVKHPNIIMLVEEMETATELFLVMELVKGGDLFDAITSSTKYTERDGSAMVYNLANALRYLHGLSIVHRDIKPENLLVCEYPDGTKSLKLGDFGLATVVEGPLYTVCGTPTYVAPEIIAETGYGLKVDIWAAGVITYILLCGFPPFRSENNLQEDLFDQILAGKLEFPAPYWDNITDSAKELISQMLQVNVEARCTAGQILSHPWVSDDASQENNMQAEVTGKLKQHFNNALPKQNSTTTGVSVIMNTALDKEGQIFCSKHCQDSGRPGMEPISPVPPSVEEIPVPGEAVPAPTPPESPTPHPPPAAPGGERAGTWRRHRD

[13] = biological target: T3, Serine/threonine-protein kinase DCLK2 (Homo sapiens); conditions: at 1 µM
[14] = biological target: MAP kinase-activated protein kinase 2 (Homo sapiens) (UniProt P49137); conditions: at 0.1 µM
[15] = biological target: MAP kinase-activated protein kinase 2 (Homo sapiens) (UniProt P49137); conditions: at 1 µM
[16] = biological target: MAP kinase-activated protein kinase 3 (Homo sapiens) (UniProt Q16644); conditions: at 0.1 µM
MAP kinase-activated protein kinase 3 (Homo sapiens), sequence (Q16644 whole entry, looked up): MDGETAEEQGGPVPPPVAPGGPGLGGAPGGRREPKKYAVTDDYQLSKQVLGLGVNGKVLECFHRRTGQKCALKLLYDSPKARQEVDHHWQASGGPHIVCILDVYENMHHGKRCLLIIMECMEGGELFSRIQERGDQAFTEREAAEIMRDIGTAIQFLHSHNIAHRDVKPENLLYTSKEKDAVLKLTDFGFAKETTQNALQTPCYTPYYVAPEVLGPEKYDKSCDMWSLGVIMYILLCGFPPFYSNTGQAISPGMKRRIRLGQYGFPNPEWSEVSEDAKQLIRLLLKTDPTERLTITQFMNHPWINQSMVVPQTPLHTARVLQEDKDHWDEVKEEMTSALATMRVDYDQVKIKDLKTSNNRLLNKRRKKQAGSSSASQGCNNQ

[17] = biological target: MAP kinase-activated protein kinase 3 (Homo sapiens) (UniProt Q16644); conditions: at 1 µM
[18] = biological target: Serine/threonine-protein kinase MARK1 (Homo sapiens) (UniProt Q9P0L2); conditions: at 0.1 µM
Serine/threonine-protein kinase MARK1 (Homo sapiens), sequence (Q9P0L2 whole entry, looked up): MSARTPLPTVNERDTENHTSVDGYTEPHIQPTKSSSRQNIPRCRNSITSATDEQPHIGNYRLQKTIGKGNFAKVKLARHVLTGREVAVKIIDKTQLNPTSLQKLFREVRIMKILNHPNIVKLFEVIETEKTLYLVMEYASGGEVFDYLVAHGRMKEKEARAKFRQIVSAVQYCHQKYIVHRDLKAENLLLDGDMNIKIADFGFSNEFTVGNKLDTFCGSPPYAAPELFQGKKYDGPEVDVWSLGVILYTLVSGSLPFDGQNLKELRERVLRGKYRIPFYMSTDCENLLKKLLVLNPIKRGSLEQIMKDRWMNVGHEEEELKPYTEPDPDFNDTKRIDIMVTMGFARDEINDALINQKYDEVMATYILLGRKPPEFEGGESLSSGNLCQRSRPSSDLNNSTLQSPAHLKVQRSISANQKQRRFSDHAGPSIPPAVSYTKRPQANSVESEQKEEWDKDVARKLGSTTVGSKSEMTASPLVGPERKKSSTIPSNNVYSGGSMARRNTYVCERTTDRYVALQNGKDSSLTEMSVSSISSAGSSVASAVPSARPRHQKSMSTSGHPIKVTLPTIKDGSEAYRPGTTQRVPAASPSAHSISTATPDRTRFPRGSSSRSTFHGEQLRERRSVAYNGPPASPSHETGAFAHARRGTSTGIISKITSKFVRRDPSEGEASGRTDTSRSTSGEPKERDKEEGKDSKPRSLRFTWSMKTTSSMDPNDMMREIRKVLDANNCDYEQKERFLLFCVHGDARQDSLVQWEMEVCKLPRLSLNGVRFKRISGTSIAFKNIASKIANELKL

[19] = biological target: Serine/threonine-protein kinase MARK1 (Homo sapiens) (UniProt Q9P0L2); conditions: at 1 µM
[20] = biological target: MAP/microtubule affinity-regulating kinase 3 (Homo sapiens) (UniProt P27448); conditions: at 0.1 µM;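 also: mean percent inhibition of MARK3 kinase activity, measured within the GSK PKIS screening panel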
MAP/microtubule affinity-regulating kinase 3 (Homo sapiens), sequence (P27448 whole entry, looked up): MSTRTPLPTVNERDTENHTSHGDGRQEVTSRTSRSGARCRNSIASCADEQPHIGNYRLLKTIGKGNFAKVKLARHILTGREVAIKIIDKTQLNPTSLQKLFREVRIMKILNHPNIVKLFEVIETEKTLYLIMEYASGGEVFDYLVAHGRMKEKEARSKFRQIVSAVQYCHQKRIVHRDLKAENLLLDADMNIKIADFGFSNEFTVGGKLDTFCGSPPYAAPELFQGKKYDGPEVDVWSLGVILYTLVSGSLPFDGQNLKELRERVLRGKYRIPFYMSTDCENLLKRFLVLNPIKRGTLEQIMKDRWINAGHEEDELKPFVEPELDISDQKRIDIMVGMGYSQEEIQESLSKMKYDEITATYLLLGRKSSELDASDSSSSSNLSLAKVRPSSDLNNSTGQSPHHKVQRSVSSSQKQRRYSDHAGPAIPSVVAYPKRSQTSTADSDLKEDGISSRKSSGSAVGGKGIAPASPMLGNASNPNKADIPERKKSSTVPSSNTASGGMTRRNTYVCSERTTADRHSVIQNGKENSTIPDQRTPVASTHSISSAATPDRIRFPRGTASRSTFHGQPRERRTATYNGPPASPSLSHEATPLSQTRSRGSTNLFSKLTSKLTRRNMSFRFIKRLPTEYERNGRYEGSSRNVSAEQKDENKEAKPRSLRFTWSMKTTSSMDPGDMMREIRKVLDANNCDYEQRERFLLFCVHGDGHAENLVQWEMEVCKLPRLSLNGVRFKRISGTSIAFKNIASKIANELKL

Calcium/calmodulin-dependent protein kinase type II subunit alpha (Homo sapiens), sequence (Q9UQM7 whole entry): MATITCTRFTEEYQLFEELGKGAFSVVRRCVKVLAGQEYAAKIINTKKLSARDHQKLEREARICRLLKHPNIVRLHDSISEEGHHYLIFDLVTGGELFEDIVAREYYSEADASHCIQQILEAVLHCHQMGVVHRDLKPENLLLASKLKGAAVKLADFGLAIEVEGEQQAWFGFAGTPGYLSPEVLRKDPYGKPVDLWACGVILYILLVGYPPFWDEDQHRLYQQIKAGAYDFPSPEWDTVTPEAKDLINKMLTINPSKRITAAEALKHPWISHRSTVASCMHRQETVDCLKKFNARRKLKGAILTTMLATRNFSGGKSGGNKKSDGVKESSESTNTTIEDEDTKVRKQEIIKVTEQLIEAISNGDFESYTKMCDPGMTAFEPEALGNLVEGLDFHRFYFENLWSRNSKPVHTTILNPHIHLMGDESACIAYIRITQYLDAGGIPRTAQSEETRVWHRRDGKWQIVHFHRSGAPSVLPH
Calcium/calmodulin-dependent protein kinase type II subunit delta (Homo sapiens), sequence (Q13557 whole entry): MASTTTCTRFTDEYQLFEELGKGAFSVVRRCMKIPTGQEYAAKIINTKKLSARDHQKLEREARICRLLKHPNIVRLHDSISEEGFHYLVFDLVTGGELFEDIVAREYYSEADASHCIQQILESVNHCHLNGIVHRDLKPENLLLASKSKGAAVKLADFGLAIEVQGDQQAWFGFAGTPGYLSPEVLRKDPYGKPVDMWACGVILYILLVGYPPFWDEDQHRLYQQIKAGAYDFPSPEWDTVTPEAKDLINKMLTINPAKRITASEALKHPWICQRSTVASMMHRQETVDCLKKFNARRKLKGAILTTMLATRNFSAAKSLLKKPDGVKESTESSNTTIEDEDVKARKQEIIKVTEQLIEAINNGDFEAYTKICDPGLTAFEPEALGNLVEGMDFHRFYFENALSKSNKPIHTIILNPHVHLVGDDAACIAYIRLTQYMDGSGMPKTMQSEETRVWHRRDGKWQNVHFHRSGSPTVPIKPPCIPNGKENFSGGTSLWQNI

Compound | inhibition [1] [%] | inhibition [2] [%] | inhibition [3] [%] | inhibition [4] [%] | inhibition [5] [%] | inhibition [6] [%] | inhibition [7] [%] | inhibition [8] [%] | inhibition [9] [%] | inhibition [10] [%] | inhibition [11] [%] | inhibition [12] [%] | inhibition [13] [%] | inhibition [14] [%] | inhibition [15] [%] | inhibition [16] [%] | inhibition [17] [%] | inhibition [18] [%] | inhibition [19] [%] | inhibition [20] [%]
CS(=O)(=O)CCNCc1ccc(-c2ccc3ncnc(Nc4ccc(OCc5cccc(C(F)(F)F)c5)cc4)c3c2)o1 | 2.36 | 3.02 | 7.55 | -2.56 | -0.39 | 5.09 | 7.64 | 4.17 | 5.4 | 6.71 | 5.63 | 0.29 | 1.78 | 3.06 | 3.74 | 5.88 | 8.3 | 0.99 | 3.78 | 0.32
COC(=O)Nc1nc2cc(Oc3ccc(NC(=O)Nc4ccccc4)cc3)ccc2[nH]1 | 1.94 | 1.6 | 1.54 | -1.32 | -2.54 | -0.71 | 3.92 | 1.94 | 3.46 | 3.21 | 3.19 | -1.72 | 5.13 | 1.49 | 1.44 | 1.74 | 2.32 | 2.28 | 4.31 | 1.57
COc1ccccc1-c1cc(/C=C2\C(=O)Nc3ncc(Br)cc32)cc(Br)c1O | 5.91 | 4.86 | 7.42 | 0.86 | 1.67 | 2.44 | 3.84 | 4.82 | 6.73 | 0.98 | 4.6 | 0.85 | 1.21 | 1.81 | 1.69 | 5.31 | 6.33 | 3.43 | 7.22 | 3.34
Cc1cc(O)cc(C)c1/C=C/c1cncc(C(=O)OC(C)(C)C)c1 | 3.26 | 2.39 | 5.41 | 0.08 | 1.35 | 2.4 | 3.47 | 0.86 | 2.31 | 1.5 | 1.3 | 4.19 | 6.15 | 1.72 | 1 | 1.97 | 2.47 | 2.3 | 2.93 | 2.5
O=C(Nc1n[nH]c2nnc(-c3cccnc3)cc12)C1CC1 | 1.88 | -1.25 | 1.45 | 1.28 | 0.43 | 0.7 | -2.5 | -1.27 | -0.14 | -1.32 | -2.01 | -0.69 | -0.41 | -0.72 | -0.2 | 0.08 | -0.37 | -0.14 | 0.29 | 0.23
CS(=O)(=O)Nc1ccc(-c2ccc3c(NC(=O)C4CC4)n[nH]c3c2)cc1 | 3.84 | 3.65 | 3.38 | -0.67 | -0.43 | 1.65 | 1.61 | 4.58 | 7.38 | 2.51 | 4.64 | 1.42 | 1.42 | 1.53 | 1.14 | 3.27 | 3.44 | 2.32 | 2.73 | 3.47
COC(=O)Nc1nc2ccc(Oc3ccc(NC(=O)Nc4cc(C(F)(F)F)ccc4F)cc3)cc2s1 | 0.75 | 0.25 | 1.63 | 0.98 | 2.48 | -6.7 | 0.48 | -0.62 | -0.04 | -0.48 | -1.22 | -1.5 | -7.94 | 0.26 | -0.42 | 7.74 | 20.3 | 0.76 | 0.29 | 0.41
